# In the library only some 9.2% were active in any assay of this set; here they are far more common.
# SMN2 splice enh = SMN2 splice variant enhancement; HEK293 SMN2-luciferase splicing reporter, luminescence, 30-36 h; Potency, µM (titrated, usually from 46.1 µM), inactives show at the top dose activity change, positive = activation, actives largely listed as activators; 210,000 tested, 2.8% active; also: % of control where 0% means no effect; nearly all actives have a fitted effect of over 55% in size
#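 HEK293 cells carry an SMN2 […]–luciferase reporter in which exon 7 inclusion puts luciferase in frame. Cells were plated 10-12 h before compound addition, then incubated 30-36 h at 37C. ONE-Glo luminescence was read; sodium butyrate at 4.5 mM final served as control.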
# FLuc modulator = firefly luciferase modulation, counter-screen for miR-21 project | 360,000 tested, 6.9% active | P08659 | Potency, µM (series often up to 57.5 µM), inactives show top-dose activity change, negative = inhibition, hits mostly inhibitors | purified FLuc, Km substrates, luminescence inhibition;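 also: plate controls were vehicle for no effect and reference inhibitor for full effect; nearly all actives have a fitted effect of over 55% in size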
# Target sequence (P08659 whole entry, looked up): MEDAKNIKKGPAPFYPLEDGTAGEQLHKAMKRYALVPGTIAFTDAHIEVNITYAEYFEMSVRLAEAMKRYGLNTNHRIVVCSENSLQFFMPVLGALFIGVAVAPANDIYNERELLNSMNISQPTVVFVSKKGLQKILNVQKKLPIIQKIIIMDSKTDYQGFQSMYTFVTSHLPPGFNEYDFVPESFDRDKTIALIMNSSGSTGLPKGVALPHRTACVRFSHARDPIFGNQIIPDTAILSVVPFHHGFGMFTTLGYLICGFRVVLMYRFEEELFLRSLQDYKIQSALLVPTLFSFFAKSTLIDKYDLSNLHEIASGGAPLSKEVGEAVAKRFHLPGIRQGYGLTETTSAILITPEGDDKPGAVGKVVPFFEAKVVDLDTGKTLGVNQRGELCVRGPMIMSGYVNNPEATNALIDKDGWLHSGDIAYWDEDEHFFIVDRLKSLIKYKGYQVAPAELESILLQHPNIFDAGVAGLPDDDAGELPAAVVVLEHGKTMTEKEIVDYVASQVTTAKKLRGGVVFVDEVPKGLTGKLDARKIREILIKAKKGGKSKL
#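 Purified P. pyralis luciferase (10nM final) with 10uM D-luciferin and 10uM ATP (Km levels) in 50mM Tris acetate pH 7.5, 10mM Mg acetate, 0.01% Tween-20, 0.05% BSA; qHTS 6-point titration, ~60 µM downward; luminescence read.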
# ELG1 repair inh = inhibitors of ELG1-dependent DNA repair in HEK293T cells. HEK293T ELG1-luciferase reporter, luminescence, 16 h; DNA damage induced by 5-fluorouridine. Potency, µM (titrated, usually from 46.1 µM), inactives show top-dose activity change, negative = inhibition, actives largely listed as inhibitors. 330,000 tested, 2.3% active. AID 504467; also: % is scaled to controls: 0 for no effect and ±100 for the full control effect; nearly all actives have a fitted effect of over 55% in size
#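 Step one: seed 2,000 cells per well. Step two: pin-transfer compound or DMSO alongside 5-fluorouridine. Step three: incubate 16 hr, 37 °C, 5% CO2. Step four: add ONE-Glo, wait 30 min, read luminescence.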
# ELG1 genotoxic = inducers of genotoxicity in HEK293T ELG1-luciferase cells; HEK293T ELG1-luciferase reporter, luminescence, 16 h; 330,000 tested, 1.3% active; AID 504466; Potency, µM (series often up to 46 µM), inactives show at the top dose activity change, positive = activation, actives largely listed as activators; also: % of control where 0% means no effect; nearly all actives have a fitted effect of over 60% in size
#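 HEK293T cells expressing luciferase-tagged ELG1 were exposed to compound or DMSO vehicle for 16 hr at 37 °C and 5% CO2. Luciferase activity was then measured with ONE-Glo after 30 min at room temperature.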
# Rab9 promoter act = activators of Rab9 promoter; 320,000 tested, 2.8% active; Huh7 Rab9 promoter-luciferase reporter, luminescence, 24 h; Potency, µM (series often up to 9.22 µM), without a hit: top-dose activation, negative = inhibition, most hits filed as activators; also: % of control where 0% means no effect; nearly all actives have a fitted effect of over 60% in size
#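 Steps: seed 1500 Huh7 Rab9-luc cells per well, rest 2 h at 37 °C; add compound in DMSO; incubate 24 h; add luciferase reagent, 10 min ambient; read luminescence.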
# NPC1 prom act = activators of NPC1 promoter. AID 485313. Huh7 NPC1 promoter luciferase reporter, 24 h. 320,000 tested, 2.4% active. Potency, µM (titrated, usually from 9.22 µM), for the others: at the highest dose activation, usual class: activators; also: % of control where 0% means no effect; nearly all actives have a fitted effect of over 60% in size
#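 NPC1 promoter–luciferase Huh7 cells; 24 h compound; luminescence.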
# Numbers without * were called inactive; ? = inconclusive; nt = no result given; ! = a repeat was not active; [ ] = remark or other dose. Calls follow the shape of the dose curve; as a rule, active = well fitted curve in the direction sought with a large enough effect; inconclusive = small, poorly fitted or top-dose-only effect, or another doubt; inactive = no such curve, though single readings can be large; an effect the other way counts as inactive or inconclusive. Potency is read from the fitted curve at half-maximal effect.
SMILES,SMN2 splice enh,FLuc modulator,ELG1 repair inh,ELG1 genotoxic,Rab9 promoter act,NPC1 prom act
N#Cc1c(NC(=O)c2ccc(Cn3cc(Br)cn3)o2)sc2c1CCCCC2,?,10.7µM*,-8.1%,0.5%,-1.4%,20.9%
CC(=O)C1=NN(c2ccccc2)C(c2cccs2)N1c1ccc(N(C)C)cc1 (stereo not given),-59.6%,2.4%,16.4µM*,-22.5%,-3.2%,-0.6%
O=C(NCCO)c1cccc(Cl)c1,-2.4%,4.4%,?,nt,0.0063µM*,?
C/C(=N\NC(=O)c1ccn[nH]1)c1cn(C)nc1C,11.2µM*,12µM*,?,?,?,?
O=C(NCC1COc2ccccc2O1)c1ccc(F)c(S(=O)(=O)N2CCOCC2)c1 (stereo not given),nt,4.4%,-25.5%,-0.7%,-2.2%,2.3%
CCOc1cc(/C=N/Nc2nc(-c3cccs3)c(NC(C)=O)s2)ccc1O,nt,26.9µM*,?,0.8%,1.1%,-0.8%
O=C(CCC1CCCC1)Nc1ccc(OCC(=O)N2CCOCC2)cc1,-1.2%,4.78µM*,?,8.4%,9.6%,9.9%
Cc1ccc(Cn2nnc(C(=O)Nc3cccc(C)c3C)c2N)cc1,-11.0%,2.0%,13.1%,10.6%,-3.8%,1.2%
Cc1cc2c(cc1S(=O)(=O)N(CCO)Cc1ccccc1)OCC(=O)N2,nt,5.7%,nt,nt,nt,nt
Cc1ccc2c(c1)N(CC(=O)OC(CC(C)C)C(=O)NC1CCCC1)C(=O)CO2 (stereo not given),-15.0%,-3.3%,20.6µM*,-10.5%,4.3%,12.4%
Cc1ccc(NC(=O)CN(C)C(=O)CSc2nnc(NC(C)C)s2)cc1,nt,0.2%,-10.3%,4.0%,1.9%,11.6%
COc1cc(C(C)=O)ccc1OCC(=O)Nc1ccccc1N1CCCCC1,nt,2.8%,5.17µM*,-43.2%,0.8%,-12.0%
CCOc1ccc2nc(N3CCCC(C(=O)NCCc4ccc(SC)cc4)C3)sc2c1 (stereo not given),20µM*,-19.7%,nt,nt,nt,nt
Cc1nn(-c2ccccn2)c2nc(-c3cccs3)cc(C(=O)NCc3ccco3)c12,nt,6.75µM*,?,3.4%,3.4%,0.8%
O=C(Nc1ccccc1)OCCNC(=O)c1cccc(Cl)c1,-20.7%,21.3µM*,-5.6%,15.0%,-3.1%,6.4%
Cc1ccc(C)c(S(=O)(=O)c2nnn3c2nc(NCc2ccc4c(c2)OCO4)c2sccc23)c1,nt,-18.6%,nt,nt,nt,nt
NC(=O)C1CCN(C(=O)COc2ccc3ccc(=O)oc3c2)CC1,nt,-1.1%,-17.3%,-1.6%,-0.1%,0.8%
Cc1ccc(O)c(C(=O)/C=C/c2ccc3c(c2)OCCO3)c1,5.8%,23.9µM*,16.0%,-0.4%,?,7.7%
C(=N\Nc1nc(-c2ccccn2)nc2ccccc12)/c1ccccc1,nt,10.7µM*,?,-10.8%,-29.8%,-9.3%
Cc1ccccc1Cn1ccc(NC(=O)c2nn3cccnc3c2Cl)n1,-10.3%,16.9µM*,?,5.1%,26.9%,11.6%
O=C(Nc1ccccc1F)c1cc(S(=O)(=O)N2CCOCC2)cs1,nt,0.2%,1.0%,-1.1%,-3.7%,-8.7%
COc1ccc(CN2CCC(n3nccc3NC(=O)C3CC3)CC2)cc1O,nt,0.0%,1.0%,5.8%,1.7%,-0.1%
COc1cccc(-n2cc(C(=O)Oc3cccc(C(F)(F)F)c3)c3ccccc3c2=O)c1,nt,-2.0%,nt,nt,nt,nt
COc1ccccc1CNC(=O)C(C)c1ccc([N+](=O)[O-])cc1 (stereo not given),-10.3%,0.4%,-7.1%,-5.3%,-8.1%,-6.7%
Cc1ccc(C(C(=O)NC(C)(C)C)N(Cc2cccnc2)C(=O)C(=O)NC2CCCCC2)o1 (stereo not given),21.1%,4.1%,-2.3%,-9.0%,15.2%,1.3%
SMILES,SMN2 splice enh,FLuc modulator,ELG1 repair inh,ELG1 genotoxic,Rab9 promoter act,NPC1 prom act
COc1ccc(OC)c(-c2csc(NC(=O)C3=COCCO3)n2)c1,nt,10.7µM*,1.3%,-3.8%,-0.1%,0.5%
Nc1nc(SCC(=O)Nc2ccc(Cl)c(S(=O)(=O)N3CCOCC3)c2)n[nH]1,nt,-11.9%,3.7%,2.2%,-3.3%,-1.5%
Cc1c(C(=O)NC2CCC(C)CC2)oc2ccccc12 (stereo not given),nt,9.53µM*,?,?,2.82µM*,3.16µM*
CCOC(=O)C1CCCN(CCC(=O)Nc2cccc(C)c2)C1 (stereo not given),5.8%,15.1µM*!,?,?,3.16µM*,3.55µM*
COC(=O)CCC(=O)NC(=S)Nc1cc(Cl)ccc1Cl,7.8%,-0.8%,2.8%,0.9%,1.8%,-2.4%
O=C(Nc1ccc(N2CCOCC2)c(Cl)c1)c1cccnc1,?,?,24.6%,20.6µM*,25.0%,25.6%
O=C(NC(=S)Nc1ccc2ncccc2c1)c1ccccc1,?,?,?,?,2.24µM*,2.82µM*
O=C1CC(c2cc(-c3ccccc3)no2)C1,nt,?,?,?,2.82µM*,?
COc1ccc(OCc2nc(-c3ccc(F)c(F)c3)cs2)cc1,nt,-6.2%,-8.9%,-3.4%,-6.8%,1.5%
CCNS(=O)(=O)c1ccc(CCC(=O)N2CCN(Cc3ccccc3)CC2)cc1,nt,3.9%,-14.9%,-5.7%,5.0%,-4.3%
CC(C)c1ccc(N2C=Nc3ccc(C(C)C)cc3C2)cc1,nt,?,-9.5%,?,11.2%,6.4%
CCn1cc(C(=O)NC2CCC(C)CC2)c(=O)c2cc(S(=O)(=O)N3CCCCC3)ccc21 (stereo not given),12.6µM*,21.3µM*,?,8.7%,?,?

# Source: PubChem
